Data published in PMC5700166.

Biological target: GST-Hu-p50 (Homo sapiens, UniProt P19838 7-356)
Assay: protein-binding microarray (PBM); PBM: ~300 nM protein, 6 mM HEPES pH 7.8, 80 mM KCl, 0.5 mM EDTA, 0.5 mM EGTA, 6% glycerol, 35 ng/ul poly-dIdC, 1% milk, 1 h, room temperature; Ap Aiptasia and Nv Nematostella (sea anemones) / Co Capsaspora / Aq Amphimedon (sponge) / Dm Drosophila / Hu human; RHD is the Rel homology domain; high values mean tight binding
Conditions: dsDNA, one strand shown

GST-Hu-p50, sequence (P19838 7-356): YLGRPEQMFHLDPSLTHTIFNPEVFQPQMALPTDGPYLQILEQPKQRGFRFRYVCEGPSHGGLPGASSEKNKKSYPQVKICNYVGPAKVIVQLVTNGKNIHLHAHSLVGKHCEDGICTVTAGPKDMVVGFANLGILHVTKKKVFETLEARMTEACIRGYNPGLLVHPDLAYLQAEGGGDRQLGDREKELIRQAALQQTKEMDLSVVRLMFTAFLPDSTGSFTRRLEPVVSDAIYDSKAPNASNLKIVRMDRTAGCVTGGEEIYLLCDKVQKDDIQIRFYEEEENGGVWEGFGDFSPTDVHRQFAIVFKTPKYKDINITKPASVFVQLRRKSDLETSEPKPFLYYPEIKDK

| Sequence | binding signal |
| --- | --- |
| CCGATTAACATCAAAGAGCCCCCTGATGTTAATCGGGTCTTGATTCGCTTGACGCTGCTG | 4.43 z-score |
| CCGATTAACATCAGAAATGCCCCTGATGTTAATCGGGTCTTGATTCGCTTGACGCTGCTG | 5.55 z-score |
| CCGATTAACATCAAGGGGGATACTGATGTTAATCGGGTCTTGATTCGCTTGACGCTGCTG | 5.48 z-score |
| CCGATTAACATCAAAAGCCCCCATGATGTTAATCGGGTCTTGATTCGCTTGACGCTGCTG | 6.29 z-score |
| CCGATTAACATCAAACCACCCCCTGATGTTAATCGGGTCTTGATTCGCTTGACGCTGCTG | 4.3 z-score |
| CCGATTAACATCAGCCCCGGTGTTGATGTTAATCGGGTCTTGATTCGCTTGACGCTGCTG | 1.58 z-score |
| CCGATTAACATCAATTCCCCCCGTGATGTTAATCGGGTCTTGATTCGCTTGACGCTGCTG | 5.76 z-score |
| CCGATTAACATCAGGGGTAGAACTGATGTTAATCGGGTCTTGATTCGCTTGACGCTGCTG | 1.99 z-score |
| CCGATTAACATCAGGACCTTCCCTGATGTTAATCGGGTCTTGATTCGCTTGACGCTGCTG | 1.95 z-score |
| CCGATTAACATCACCCGGGTAAATGATGTTAATCGGGTCTTGATTCGCTTGACGCTGCTG | 1.11 z-score |
| CCGATTAACATCAGAAAATCACCTGATGTTAATCGGGTCTTGATTCGCTTGACGCTGCTG | 5.67 z-score |
| CCGATTAACATCACCCTCGAGGGTGATGTTAATCGGGTCTTGATTCGCTTGACGCTGCTG | 2.34 z-score |
| CCGATTAACATCAGGGCCTTTTGTGATGTTAATCGGGTCTTGATTCGCTTGACGCTGCTG | 2.05 z-score |
| CCGATTAACATCAATCCACCCCCTGATGTTAATCGGGTCTTGATTCGCTTGACGCTGCTG | 4.45 z-score |
